Measurements as given in PMC7862700, “An all-to-all approach to the identification of sequence-specific readers for epigenetic DNA modifications on cytosine”.

What was measured:
Assay in all cases: DAPPL (digital affinity profiling via proximity ligation, sequencing); 10 mM Tris-HCl pH 7.5, 50 mM NaCl, 1 mM DTT, 4% glycerol, room temperature, 30 min; GST-TFs on glutathione beads, 16-mer random dsDNA library, 0.1% formaldehyde crosslink after washing; high values mean tight binding
Conditions in all cases: protein: recombinant; tags: N-terminal GST; dsDNA, one strand shown
ERF = biological target: T1, ERF (Homo sapiens, UniProt P50548 1-548)
T1 sequence: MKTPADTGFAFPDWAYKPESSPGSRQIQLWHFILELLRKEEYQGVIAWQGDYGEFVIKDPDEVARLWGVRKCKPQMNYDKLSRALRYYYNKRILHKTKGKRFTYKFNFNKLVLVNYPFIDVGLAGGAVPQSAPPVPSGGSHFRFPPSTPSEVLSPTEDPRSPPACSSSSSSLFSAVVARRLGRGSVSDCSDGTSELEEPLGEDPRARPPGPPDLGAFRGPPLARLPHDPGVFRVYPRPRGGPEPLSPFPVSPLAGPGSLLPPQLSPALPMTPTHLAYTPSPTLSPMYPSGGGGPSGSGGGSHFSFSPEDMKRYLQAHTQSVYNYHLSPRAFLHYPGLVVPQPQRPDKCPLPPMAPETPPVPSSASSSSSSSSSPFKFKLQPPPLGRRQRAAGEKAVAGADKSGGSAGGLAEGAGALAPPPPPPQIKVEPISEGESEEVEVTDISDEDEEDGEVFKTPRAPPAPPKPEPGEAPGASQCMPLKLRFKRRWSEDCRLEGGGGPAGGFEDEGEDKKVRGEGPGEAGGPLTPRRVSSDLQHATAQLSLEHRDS
In short: (§1)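 Beads coated with glutathione captured GST-fused human transcription factors that had been expressed in yeast, and the factors were then given DNA barcodes and pooled with a tag-only sample. The pools were incubated with 200 nmole of a random double-stranded 16-mer DNA library in Tris/NaCl/DTT/glycerol buffer for 30 min at room temperature, washed, crosslinked with 0.1% formaldehyde and proximity-ligated with BsaI/T4 ligase at 37 °C for 1 h. PCR amplification and Illumina NextSeq500 sequencing came last. Binding signal is each hexamer's read frequency for a factor divided by its frequency for the tag-only sample.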

ETV3L = biological target: T2, ETV3L (Homo sapiens, UniProt Q6ZN32 1-361)
T2 sequence: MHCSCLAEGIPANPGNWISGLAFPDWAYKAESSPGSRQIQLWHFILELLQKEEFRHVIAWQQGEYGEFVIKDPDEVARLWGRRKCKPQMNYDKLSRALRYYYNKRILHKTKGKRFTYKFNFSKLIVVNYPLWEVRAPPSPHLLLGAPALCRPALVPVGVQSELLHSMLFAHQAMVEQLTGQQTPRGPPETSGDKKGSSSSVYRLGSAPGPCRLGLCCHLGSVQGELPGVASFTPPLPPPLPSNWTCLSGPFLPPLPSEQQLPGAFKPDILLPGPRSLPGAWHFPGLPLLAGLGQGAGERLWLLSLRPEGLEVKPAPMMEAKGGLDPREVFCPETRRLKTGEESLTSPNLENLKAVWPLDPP
In short: as §1

ETS2 = biological target: T3, ETS2 (Homo sapiens, UniProt P15036 1-469)
T3 sequence: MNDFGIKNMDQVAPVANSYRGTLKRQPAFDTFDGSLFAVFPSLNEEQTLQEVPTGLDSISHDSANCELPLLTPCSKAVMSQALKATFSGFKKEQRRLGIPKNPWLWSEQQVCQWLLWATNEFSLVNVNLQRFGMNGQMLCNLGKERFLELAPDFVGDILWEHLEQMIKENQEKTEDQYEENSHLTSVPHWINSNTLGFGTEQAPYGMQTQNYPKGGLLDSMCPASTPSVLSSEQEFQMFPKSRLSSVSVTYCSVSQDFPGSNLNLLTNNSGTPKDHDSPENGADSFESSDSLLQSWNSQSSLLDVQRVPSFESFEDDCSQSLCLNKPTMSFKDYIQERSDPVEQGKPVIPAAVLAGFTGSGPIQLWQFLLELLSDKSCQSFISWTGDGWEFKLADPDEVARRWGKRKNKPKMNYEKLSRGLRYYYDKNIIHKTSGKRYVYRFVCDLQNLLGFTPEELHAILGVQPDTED
In short: as §1

SPDEF = biological target: T4, SPDEF (Homo sapiens, UniProt O95238 1-335)
T4 sequence: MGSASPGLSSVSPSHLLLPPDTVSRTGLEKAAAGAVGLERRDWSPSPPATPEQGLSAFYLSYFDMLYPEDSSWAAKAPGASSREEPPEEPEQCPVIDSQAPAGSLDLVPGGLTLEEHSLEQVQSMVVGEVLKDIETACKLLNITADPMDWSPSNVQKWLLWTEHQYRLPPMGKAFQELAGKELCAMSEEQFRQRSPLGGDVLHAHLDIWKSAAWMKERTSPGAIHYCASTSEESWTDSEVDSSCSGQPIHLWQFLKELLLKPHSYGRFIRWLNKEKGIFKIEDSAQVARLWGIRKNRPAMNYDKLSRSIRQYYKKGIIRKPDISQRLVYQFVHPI
In short: as §1

ETV7 = biological target: T5, ETV7 (Homo sapiens, UniProt Q9Y603 1-341)
T5 sequence: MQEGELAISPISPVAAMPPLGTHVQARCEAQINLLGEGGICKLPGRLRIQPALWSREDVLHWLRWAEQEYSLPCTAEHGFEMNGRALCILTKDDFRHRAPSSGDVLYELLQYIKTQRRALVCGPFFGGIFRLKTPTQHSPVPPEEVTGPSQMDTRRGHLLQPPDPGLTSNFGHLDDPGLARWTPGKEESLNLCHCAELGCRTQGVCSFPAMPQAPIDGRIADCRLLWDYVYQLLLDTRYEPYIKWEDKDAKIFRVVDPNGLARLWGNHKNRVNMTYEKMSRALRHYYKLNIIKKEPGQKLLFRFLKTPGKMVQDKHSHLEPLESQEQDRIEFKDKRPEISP
In short: as §1

ELF5 = biological target: T6, ELF5 (Homo sapiens, UniProt Q9UKW6-2 1-255)
T6 sequence: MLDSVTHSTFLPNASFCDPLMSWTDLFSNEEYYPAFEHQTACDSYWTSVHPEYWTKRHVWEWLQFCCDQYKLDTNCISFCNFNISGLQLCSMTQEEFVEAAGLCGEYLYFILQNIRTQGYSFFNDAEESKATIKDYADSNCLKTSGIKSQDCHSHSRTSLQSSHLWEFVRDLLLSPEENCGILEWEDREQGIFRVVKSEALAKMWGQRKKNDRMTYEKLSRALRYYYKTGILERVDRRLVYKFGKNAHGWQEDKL
In short: as §1

ETV3 = biological target: T7, ETV3 (Homo sapiens, UniProt P41162-2 1-143)
T7 sequence: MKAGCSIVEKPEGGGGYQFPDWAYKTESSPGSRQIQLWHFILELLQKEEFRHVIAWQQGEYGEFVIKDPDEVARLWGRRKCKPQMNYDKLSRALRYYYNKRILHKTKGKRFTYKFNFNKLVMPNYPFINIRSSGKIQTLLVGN
In short: as §1

ETV6 = ETV6 (Homo sapiens, UniProt P41212 1-452)
Sequence of ETV6 (P41212 whole entry): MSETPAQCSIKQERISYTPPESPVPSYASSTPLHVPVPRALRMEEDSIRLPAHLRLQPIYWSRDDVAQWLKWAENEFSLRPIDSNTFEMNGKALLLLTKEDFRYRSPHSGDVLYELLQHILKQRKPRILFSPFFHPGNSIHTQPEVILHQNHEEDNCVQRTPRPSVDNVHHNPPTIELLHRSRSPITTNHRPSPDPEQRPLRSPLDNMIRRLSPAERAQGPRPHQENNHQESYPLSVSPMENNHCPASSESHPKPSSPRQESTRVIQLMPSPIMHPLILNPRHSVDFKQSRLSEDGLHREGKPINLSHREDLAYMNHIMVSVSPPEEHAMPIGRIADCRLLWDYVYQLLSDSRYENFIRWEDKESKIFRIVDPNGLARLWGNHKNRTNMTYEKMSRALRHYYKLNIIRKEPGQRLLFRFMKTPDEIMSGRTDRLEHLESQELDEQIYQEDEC
In short: as §1

Sequence	binding signal (ERF)	binding signal (ETV3L)	binding signal (ETS2)	binding signal (SPDEF)	binding signal (ETV7)	binding signal (ELF5)	binding signal (ETV3)	binding signal (ETV6)
AATAGC	1.25 fold enrichment (6-mer frequency, TF over GST control)	1.03 fold enrichment (6-mer frequency, TF over GST control)	1.15 fold enrichment (6-mer frequency, TF over GST control)	1.1 fold enrichment (6-mer frequency, TF over GST control)	1.19 fold enrichment (6-mer frequency, TF over GST control)	1.16 fold enrichment (6-mer frequency, TF over GST control)	1.23 fold enrichment (6-mer frequency, TF over GST control)	1.1 fold enrichment (6-mer frequency, TF over GST control)
CTGCAA	1.28 fold enrichment (6-mer frequency, TF over GST control)	1.35 fold enrichment (6-mer frequency, TF over GST control)	1.31 fold enrichment (6-mer frequency, TF over GST control)	1.11 fold enrichment (6-mer frequency, TF over GST control)	1.16 fold enrichment (6-mer frequency, TF over GST control)	1.17 fold enrichment (6-mer frequency, TF over GST control)	1.26 fold enrichment (6-mer frequency, TF over GST control)	1.33 fold enrichment (6-mer frequency, TF over GST control)
ATAAAT	1.19 fold enrichment (6-mer frequency, TF over GST control)	1.18 fold enrichment (6-mer frequency, TF over GST control)	1.19 fold enrichment (6-mer frequency, TF over GST control)	1.17 fold enrichment (6-mer frequency, TF over GST control)	1.14 fold enrichment (6-mer frequency, TF over GST control)	1.08 fold enrichment (6-mer frequency, TF over GST control)	1.19 fold enrichment (6-mer frequency, TF over GST control)	1.25 fold enrichment (6-mer frequency, TF over GST control)
CTCCCA	1.54 fold enrichment (6-mer frequency, TF over GST control)	1.29 fold enrichment (6-mer frequency, TF over GST control)	1.37 fold enrichment (6-mer frequency, TF over GST control)	1.42 fold enrichment (6-mer frequency, TF over GST control)	1.07 fold enrichment (6-mer frequency, TF over GST control)	1.41 fold enrichment (6-mer frequency, TF over GST control)	1.34 fold enrichment (6-mer frequency, TF over GST control)	1.46 fold enrichment (6-mer frequency, TF over GST control)
GTCTCG	1.29 fold enrichment (6-mer frequency, TF over GST control)	1.29 fold enrichment (6-mer frequency, TF over GST control)	1.37 fold enrichment (6-mer frequency, TF over GST control)	1.09 fold enrichment (6-mer frequency, TF over GST control)	1.28 fold enrichment (6-mer frequency, TF over GST control)	1.26 fold enrichment (6-mer frequency, TF over GST control)	1.33 fold enrichment (6-mer frequency, TF over GST control)	1.32 fold enrichment (6-mer frequency, TF over GST control)
ATGTTC	1.27 fold enrichment (6-mer frequency, TF over GST control)	1.31 fold enrichment (6-mer frequency, TF over GST control)	1.25 fold enrichment (6-mer frequency, TF over GST control)	1.3 fold enrichment (6-mer frequency, TF over GST control)	1.3 fold enrichment (6-mer frequency, TF over GST control)	1.32 fold enrichment (6-mer frequency, TF over GST control)	1.34 fold enrichment (6-mer frequency, TF over GST control)	1.18 fold enrichment (6-mer frequency, TF over GST control)
TATCCA	1.27 fold enrichment (6-mer frequency, TF over GST control)	1.28 fold enrichment (6-mer frequency, TF over GST control)	1.28 fold enrichment (6-mer frequency, TF over GST control)	1.21 fold enrichment (6-mer frequency, TF over GST control)	1.34 fold enrichment (6-mer frequency, TF over GST control)	1.27 fold enrichment (6-mer frequency, TF over GST control)	1.23 fold enrichment (6-mer frequency, TF over GST control)	1.2 fold enrichment (6-mer frequency, TF over GST control)
TAAAAT	1.22 fold enrichment (6-mer frequency, TF over GST control)	1.28 fold enrichment (6-mer frequency, TF over GST control)	1.28 fold enrichment (6-mer frequency, TF over GST control)	1.14 fold enrichment (6-mer frequency, TF over GST control)	1.17 fold enrichment (6-mer frequency, TF over GST control)	1.15 fold enrichment (6-mer frequency, TF over GST control)	1.17 fold enrichment (6-mer frequency, TF over GST control)	1.18 fold enrichment (6-mer frequency, TF over GST control)
TCAAAA	1.12 fold enrichment (6-mer frequency, TF over GST control)	1.18 fold enrichment (6-mer frequency, TF over GST control)	1.15 fold enrichment (6-mer frequency, TF over GST control)	1.06 fold enrichment (6-mer frequency, TF over GST control)	1.22 fold enrichment (6-mer frequency, TF over GST control)	1.11 fold enrichment (6-mer frequency, TF over GST control)	1.15 fold enrichment (6-mer frequency, TF over GST control)	1.24 fold enrichment (6-mer frequency, TF over GST control)
CCTAAG	1.11 fold enrichment (6-mer frequency, TF over GST control)	1.12 fold enrichment (6-mer frequency, TF over GST control)	1.09 fold enrichment (6-mer frequency, TF over GST control)	1.08 fold enrichment (6-mer frequency, TF over GST control)	1.09 fold enrichment (6-mer frequency, TF over GST control)	1.11 fold enrichment (6-mer frequency, TF over GST control)	1.06 fold enrichment (6-mer frequency, TF over GST control)	1.11 fold enrichment (6-mer frequency, TF over GST control)
TAACGC	1.06 fold enrichment (6-mer frequency, TF over GST control)	1.18 fold enrichment (6-mer frequency, TF over GST control)	1.15 fold enrichment (6-mer frequency, TF over GST control)	1.15 fold enrichment (6-mer frequency, TF over GST control)	1.01 fold enrichment (6-mer frequency, TF over GST control)	1.13 fold enrichment (6-mer frequency, TF over GST control)	1.2 fold enrichment (6-mer frequency, TF over GST control)	1.17 fold enrichment (6-mer frequency, TF over GST control)
CGCCCT	1.37 fold enrichment (6-mer frequency, TF over GST control)	1.34 fold enrichment (6-mer frequency, TF over GST control)	1.38 fold enrichment (6-mer frequency, TF over GST control)	1.31 fold enrichment (6-mer frequency, TF over GST control)	1.51 fold enrichment (6-mer frequency, TF over GST control)	1.22 fold enrichment (6-mer frequency, TF over GST control)	1.34 fold enrichment (6-mer frequency, TF over GST control)	1.31 fold enrichment (6-mer frequency, TF over GST control)
TCTATT	1.26 fold enrichment (6-mer frequency, TF over GST control)	1.28 fold enrichment (6-mer frequency, TF over GST control)	1.23 fold enrichment (6-mer frequency, TF over GST control)	1.37 fold enrichment (6-mer frequency, TF over GST control)	1.11 fold enrichment (6-mer frequency, TF over GST control)	1.18 fold enrichment (6-mer frequency, TF over GST control)	1.25 fold enrichment (6-mer frequency, TF over GST control)	1.29 fold enrichment (6-mer frequency, TF over GST control)
ACTCTC	1.42 fold enrichment (6-mer frequency, TF over GST control)	1.49 fold enrichment (6-mer frequency, TF over GST control)	1.48 fold enrichment (6-mer frequency, TF over GST control)	1.45 fold enrichment (6-mer frequency, TF over GST control)	1.27 fold enrichment (6-mer frequency, TF over GST control)	1.37 fold enrichment (6-mer frequency, TF over GST control)	1.5 fold enrichment (6-mer frequency, TF over GST control)	1.33 fold enrichment (6-mer frequency, TF over GST control)
CCTTAC	1.32 fold enrichment (6-mer frequency, TF over GST control)	1.26 fold enrichment (6-mer frequency, TF over GST control)	1.3 fold enrichment (6-mer frequency, TF over GST control)	1.33 fold enrichment (6-mer frequency, TF over GST control)	1.36 fold enrichment (6-mer frequency, TF over GST control)	1.69 fold enrichment (6-mer frequency, TF over GST control)	1.31 fold enrichment (6-mer frequency, TF over GST control)	1.28 fold enrichment (6-mer frequency, TF over GST control)
